Experimental data reported in PubChem BioAssay (EPA / NIEHS).
Active and inactive are the calls of the source. The calls were made as follows: active = hit-call score of the fitted dose curve at least 0.9, where 1 is the maximum; inconclusive = response in the unintended direction; inactive = score below 0.9.

Test: Tanguay_ZF_120hpf_ActivityScore_legacy: (Legacy) Oregon State University Tanguay Lab 120 Hour Post-fertilization zebrafish Assay Score for Activity (AID 2283742);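 as to AC50: static exposure from 6 hpf until 120 hpf at 28 °C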
Method: Tanguay_ZF_120hpf_legacy is a whole embryo, multiplexed endpoint assay using zebrafish larvae exposed for 120 hours post fertilization on a 96-well plate.Tanguay_ZF_120hpf_ActivityScore_legacy is one of one assay component(s) measured or calculated from the Tanguay_ZF_120hpf_legacy assay. It is designed to make measurements of developmental malformations and mortality as detected with brightfield microscopy and combines scoring from 18 other assay components measuring more specific morphologies.Data from the assay component Tanguay_ZF_120hpf_ActivityScore_legacy was analyzed into 1 assay endpoints. This assay endpoint, Tanguay_ZF_120hpf_ActivityScore_legacy, was analyzed in the positive analysis fitting direction relative to DMSO as the negative control and baseline of activity. Using a type of morphology reporter, gain-of-signal activity can be used to understand changes in developmentals as they relate to the whole embryo. To generalize the intended target to other relatable targets, this assay endpoint is annotated to the zebrafish development intended target family, where the subfamily is embryonic morphogenesis and mortality.
Zebrafish husbandry: Tropical 5D wild-type adult zebrafish were housed in at an approximate density of 1000 per 100 gallon tank at the Sinnhuber Aquatic Research Laboratory, Oregon State University, Corvallis, OR. Each tank was kept at standard laboratory conditions of 28C on a 14-h light/10-h dark photoperiod in fish water consisting of reverse osmosis water supplemented with a commercially available salt (Instant Ocean). Spawning funnels were placed into the tanks the night prior, and embryos were collected and staged. To increase bioavailability, the chorion was enzymatically removed using pronase (63.6mg/ml, >/= 3.5U/mg, Sigma-Aldrich: P5147) at 4 hours post fertilization (hpf) using a custom automated dechorionator.Chemical exposures: Six hpf dechorionated embryos were placed 1 embryo per well in a 96-well plate prefilled with 90 ul of EM using automated embryo placement systems (AEPS). Ten microliters of each row of dilution plate 2 was added to 2 exposure plates. The final DMSO concentration used was 0.64% (vol/vol). Thirty-two embryos were also exposed to 5uM trimethyltin chloride (positive control). Plates were sealed to prevent evaporation and foil covered to reduce light exposure and kept in a 28C incubator. Embryos were statically exposed until 120 hpf. At 24 hpf, embryos were assessed for photomotor response using a custom photomotor response analysis tool (PRAT) and for developmental toxicity endpoints (MO24: mortality at 24 hpf, DP: developmental progression, SM: spontaneous movement, and NC: notochord distortion). At 120 hpf, locomotor activity was measured using Viewpoint Zebralab and assessed for 18 endpoints. Zebrafish acquisition and analysis program (ZAAP), a custom program designed to inventory, acquire, and manage zebrafish data, was used to collect developmental endpoints as either present or absent (i.e., binary responses were recorded). If mortality occurred for an embryo (at either 24 or 120 hpf), the non-mortality endpoints were not measured.

SMILES | outcome | AC50
O=C(OCCOCCOC(=O)c1ccccc1)c1ccccc1 | inactive | 
CCCCCCCCCCCCN1CCCC1=O |  | 45.8 µM (active)
Nc1cccc2c(N)cccc12 | inactive | 
ClC1=C(Cl)C(Cl)(Cl)C(Cl)=C1Cl | inactive | 
CCCOC(=O)c1ccc(O)cc1 |  | 43.3 µM (active)
CN1CCN(c2ccccc2/C=C2\SCCN(c3ccc(Cl)c(Cl)c3)C2=O)CC1 | inactive | 
Cc1oc(-c2ccccc2)nc1CCOc1ccc(C[C@H](Nc2ccccc2C(=O)c2ccccc2)C(=O)O)cc1 |  | 33.2 µM (active)
CCCCCCCCC(=O)O | inactive | 
OC1CCCCC1 | inactive | 
C=C(C)C(=O)OCCC(F)(F)C(F)(F)C(F)(F)C(F)(F)C(F)(F)C(F)(F)F | inactive | 
Cc1cc(C)c(O)c(C)c1 | inactive | 
CCC(=C(c1ccc(O)cc1)c1ccc(OCCN(C)C)cc1)c1ccccc1 | inactive | 
C#C[C@]1(O)CC[C@H]2[C@@H]3CCC4=CC(=O)CC[C@@H]4[C@H]3CC[C@@]21C | inactive | 
CC(O)CO (stereo not given) | inactive | 
C[C@@H]1C[C@H]2[C@@H]3CCC4=CC(=O)C=C[C@]4(C)[C@@]3(F)[C@@H](O)C[C@]2(C)[C@@]1(O)C(=O)COP(=O)(O)O | inactive | 
CCC(C)(C)C1CCC(O)CC1 (stereo not given) | inactive | 
CCc1ccc(CCOc2ccc(CC3SC(=O)NC3=O)cc2)nc1 (stereo not given) | inactive | 
CCCOc1sc(C(=O)N2CCC(c3cc(CN)ccc3F)CC2)c(C)c1Br | inactive | 
CC[C@H](c1ccc(O)cc1)[C@@H](CC)c1ccc(O)cc1 | inactive | 
Oc1cccc(O)c1 | inactive | 

SMILES | outcome | AC50
OCCC(F)(F)C(F)(F)C(F)(F)C(F)(F)C(F)(F)C(F)(F)F | inactive | 
CCCCC(CC)COC(=O)CCCCC(=O)OCc1ccccc1 (stereo not given) | inactive | 
O=[N+]([O-])c1ccc(O)cc1 | inactive | 
CC[C@H](C)[C@@H](C(=O)O)n1sc2ccccc2c1=O | inactive | 
COCC(C)OCC(C)O (stereo not given) | inactive | 
CC(=O)NC1(c2cccc(F)c2)CCN(CC[C@@]2(c3ccc(Cl)c(Cl)c3)CN(c3ccccc3)C(=O)CO2)CC1 | inactive | 
c1ccc2c(c1)ccc1ccccc12 | inactive | 
CCCCCCCCCCCCCCCS(=O)(=O)Oc1ccccc1 | inactive | 
CCCCOCCO | inactive | 
COc1ccc([N+](=O)[O-])cc1N | inactive | 
CCCCCCCCCCCCc1ccccc1S(=O)(=O)O | inactive | 
CCCCCCC(=O)O | inactive | 
NC(=O)N(O)[C@@H]1C=C[C@H](Oc2cccc(Oc3ccc(F)cc3)c2)C1 | inactive | 
Cc1cc(CCN2CCN(c3nsc4ccccc34)CC2)cc2c1NC(=O)CC2(C)C |  | 3.78 µM (active)
COC(=O)CCCCC(=O)OC | inactive | 
Oc1cc2ccccc2c2ccccc12 |  | 31.4 µM (active)
CCCCC(CC)COC(=O)CCCCC(=O)OCC(CC)CCCC (stereo not given) | inactive | 
CCc1nn(C2CCCCC2)c2cc(C3(C#N)CCC(C(=O)O)CC3)ccc12 (stereo not given) |  | 0.421 µM (active)
N#C[C@@H]1CC(F)(F)CN1C(=O)CNC1CC2CCC(C1)N2c1ncccn1 (stereo not given in full) | inactive | 
COCC(C)O (stereo not given) | inactive | 
